Laboratory results from PubChem BioAssay (EPA / NIEHS).
Results filed as inconclusive are left out. The source made the active and inactive calls. The calls were made as follows, unless noted: active = hit-call score of the fitted dose curve at least 0.9, where 1 is the maximum; inactive = score below 0.9.

What was measured:
[1] = tested on: IYD (gene 389434); assay: CCTE_GLTED_hIYD: CCTE's human Iodotyrosine Deiodinase (xIYD) Inhibition Assay, Great Lakes Toxicology and Ecology Division (GLTED) Lab (AID 2284317; active = hit-call score of the fitted dose curve at least 0.9, where 1 is the maximum;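 also: cell-free human IYD enzyme made in baculovirus insect cells; iodide freed from monoiodotyrosine measured by cerium arsenite color change at 420 nm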)
Outline: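 hIYD: baculovirus-expressed human IYD deiodinated monoiodotyrosine for 3 h with test chemical; free iodide was measured by Sandell-Kolthoff absorbance at 420 nm and normalized to MNT and DMSO/NaOH controls.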

[2] = CCTE_Deisenroth_5AR_NBTE_donor: CCTE's 5alpha-reductase NanoBRET Target Engagement Assay […], Deisenroth Lab (AID 2284319); details: actives raise or lower the signal
Outline: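 HEK293T cells transiently expressing SRD5A2-NanoLuc, exposed 5 h to chemicals (8 points, 10 nM - 29.9 uM), with testosterone tracer for the final 2 h. Donor luminescence at 460 nm read after Nano-Glo substrate plus extracellular NanoLuc inhibitor; bidirectional fit versus DMSO.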

[3] = CCTE_Deisenroth_5AR_NBTE_acceptor: CCTE's 5alpha-reductase NanoBRET Target Engagement Assay - Autofluorescence Screen, Deisenroth Lab (AID 2284321); details: actives raise or lower the signal;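 also: compound fluorescence in the acceptor channel under 460 nm excitation flags autofluorescence artifacts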
Outline: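 Autofluorescence counter-screen: chemicals at an assumed nominal 100 uM in DMSO were scanned in three independent runs with 460 nm excitation. Gain or loss of acceptor signal was fitted bidirectionally against DMSO.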

[4] = tested on: SRD5A2 (gene 6716); assay: CCTE_Deisenroth_5AR_NBTE_ratio: CCTE's 5alpha-reductase NanoBRET Target Engagement Assay - Ratio, Deisenroth Lab (AID 2284322); details: actives raise or lower the signal
Outline: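 HEK293T transiently expressing SRD5A2-NanoLuc; cells exposed to chemical (8-point, 10 nM - 29.9 uM) for 5 h total, testosterone tracer added for final 2 h. NanoBRET acceptor/donor ratio (650/460 nm), bidirectional fit vs DMSO.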

[5] = tested on: TTR (gene 7276); assay: CCTE_GLTED_hTTR_0.5uM: CCTE's human Transthyretin (hTTR) Inhibition Assay, with 0.5uM TTR, Great Lakes Toxicology and Ecology Division (GLTED) Lab (AID 2284320)
Description: CCTE_GLTED_hTTR is a cell-free, single-readout assay designed to test the chemicals' ability to displace T4 from the human transthyretin (TTR) protein. TTR (at 0.125uM or 0.5uM) is incubated in presence of test chemical for 2 hours during which disrupting chemicals displace ANSA from the TTR protein. Results read fluorescence at 380 excitation and 475 emission.CCTE_GLTED_hTTR_0.5uM is the assay component measured from the CCTE_GLTED_hTTR assay. It is designed to make measurements of fluorescent polarization, using a form of binding reporter, as detected with Fluorescence signals by Fluorescence technology.Data from the assay component CCTE_GLTED_hTTR_0.5uM was analyzed at the assay endpoint CCTE_GLTED_hTTR_0.5uM in the positive analysis fitting direction relative to DMSO as the negative control and baseline of activity. Using a type of binding reporter, loss-of-signal activity can be used to understand a chemical's ability to displace T4 from transthyretin. To generalize the intended target to other relatable targets, this assay endpoint is annotated to the 'transporter' intended target family, where the subfamily is 'hormone carrier protein'.

[6] = CCTE_Mundy_HCI_iCellGluta_NOG_NeuriteLength: CCTE's Neurite Outgrowth Assay in iCellGluta cells for Neurite Length, Mundy Lab (AID 2284318; active = hit-call score of the fitted dose curve at least 0.9, where 1 is the maximum)
Outline: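 Automated high-content imaging of betaIII-tubulin (Alexa Fluor-488) and Hoechst-stained cells gave neurite length, normalized to the DMSO baseline.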

[7] = IUF_NPC2-5_cytotoxicity_72hr: Cytotoxicity Assessment at 72 hours in the Leibniz Research Institute for Environmental Medicine (IUF) Neural Progenitor Cell Migration and Differentiation Assay for Cytotoxicity (NPC2-5) (AID 2284306; active = hit-call score of the fitted dose curve at least 0.9, where 1 is the maximum;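 also: LDH release into supernatant measured by resorufin fluorescence marking membrane damage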)
Outline: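 Human fetal (GW 16-19) neural progenitor spheres, 0.3 mm, plated on poly-D-lysine/laminin in N2 differentiation medium and exposed from day 0 to 7 concentrations plus solvent control (DMSO ≤0.1%). LDH-dependent resazurin-to-resorufin fluorescence in supernatant at 72 h.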

[8] = IUF_NPC2-5_cytotoxicity_120hr: Cytotoxicity Assessment at 120 hours in the Leibniz Research Institute for Environmental Medicine (IUF) Neural Progenitor Cell Migration and Differentiation Assay (NPC2-5) (AID 2284307; active = hit-call score of the fitted dose curve at least 0.9, where 1 is the maximum)
Outline: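 Human fetal (GW 16-19) neural progenitor spheres (0.3 mm) plated on poly-D-lysine/laminin in N2 differentiation medium, exposed 120 h with half-medium renewal at day 3; 7 concentrations plus solvent control, DMSO ≤0.1%. LDH release in supernatant read by resorufin fluorescence.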

[9] = IUF_NPC2-5_cell_number_120hr: Cell Number Assessment at 120 hours in the Leibniz Research Institute for Environmental Medicine (IUF) Neural Progenitor Cell Migration and Differentiation Assay (NPC2-5) (AID 2284308);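 also: count of Hoechst-stained nuclei in migration zone around plated human neural progenitor spheres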
Outline: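 Human fetal neural progenitor spheres (0.3 mm) plated on poly-D-lysine/laminin in N2 differentiation medium, exposed five days across 7 concentrations with half-medium refresh at day 3. Hoechst-positive nuclei counted in migration area at 120 h, relative to DMSO.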

[10] = IUF_NPC2-5_viability_120hr: Viability Assessment at 120 hours in the Leibniz Research Institute for Environmental Medicine (IUF) Neural Progenitor Cell Migration and Differentiation Assay (NPC2-5) (AID 2284312)
Outline: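 Human fetal (GW 16-19) neural progenitor spheres of 0.3 mm were plated on poly-D-lysine/laminin in N2 differentiation medium and exposed from day 0 for 120 h, with half-medium refresh at day 3. Viability was read as alamar blue resazurin-to-resorufin fluorescence against DMSO.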

Compound: CN(C)c1ccc2nc3ccc(=[N+](C)C)cc-3sc2c1
- AC50 [1]: 2.73 µM (active)
- outcome [2]: inactive
- AC50 [3]: 10 µM (active)
- AC50 [4]: 2.95 µM (active)

Compound: CCCCCCCCCCCC(=O)N(C)CC(=O)O
- outcome [2]: inactive
- outcome [3]: inactive
- outcome [4]: inactive

Compound: CCCCCCCCCCCCc1ccc(O)cc1
- AC50 [1]: 24 µM (active)
- outcome [2]: inactive
- outcome [3]: inactive
- outcome [4]: inactive

Compound: C=C[C@@]1(C)CC(=O)[C@]2(O)[C@@]3(C)[C@@H](O)CCC(C)(C)[C@@H]3[C@H](O)[C@H](OC(C)=O)[C@@]2(C)O1
- AC50 [2]: 9.91 µM (active)
- outcome [3]: inactive
- outcome [4]: inactive

Compound: CCCCCCCCCCCCCCCCCCOS(=O)(=O)O
- AC50 [1]: 19.5 µM (active)

Compound: CCCCCCCCCC[N+](C)(CCCCCCCCCC)CCC[Si](OC)(OC)OC
- AC50 [1]: 77.2 µM (active)
- AC50 [2]: 33.2 µM (active)
- AC50 [3]: 33.4 µM (active)
- outcome [4]: inactive

Compound: O=S(=O)(O)c1ccc(N=Nc2c(O)ccc3ccccc23)cc1
- AC50 [2]: 13.3 µM (active)
- outcome [3]: inactive
- AC50 [4]: 26.6 µM (active)

Compound: Oc1ccc(-c2ccccc2)c(Cl)c1
- outcome [2]: inactive
- outcome [3]: inactive
- outcome [4]: inactive

Compound: O=C(OCc1ccccc1)c1ccc(O)cc1
- outcome [2]: inactive
- outcome [3]: inactive
- outcome [4]: inactive

Compound: O=C(O)C(F)(F)C(F)(F)C(F)(F)C(F)(F)C(=O)O
- AC50 [5]: 5.53 µM (active)

Compound: CCCCCCCCCCCCCC(=O)OC(C)C
- outcome [2]: inactive
- outcome [3]: inactive
- outcome [4]: inactive

Compound: Cc1noc(NS(=O)(=O)c2ccc(N)cc2)c1C
- outcome [6]: inactive

Compound: CC1=NN(c2ccc(S(=O)(=O)O)cc2)C(=O)C1N=Nc1ccccc1 (centres undefined)
- outcome [2]: inactive
- outcome [3]: inactive
- AC50 [4]: 10 µM (active)

Compound: CCCCC/C=C\C/C=C\CCCCCCCC(=O)O
- AC50 [1]: 137 µM (active)

Compound: O=C(Nc1ccccc1)c1cc(Cl)ccc1O
- outcome [1]: inactive

Compound: CCCCNS(=O)(=O)c1ccccc1
- outcome [7]: inactive
- outcome [8]: inactive
- outcome [9]: inactive
- outcome [10]: inactive
- outcome [6]: inactive

Compound: Cc1c(C(=O)c2c[nH]n(C)c2=O)ccc(S(C)(=O)=O)c1C1=NOCC1
- outcome [7]: inactive
- outcome [8]: inactive
- outcome [9]: inactive
- outcome [10]: inactive
- outcome [6]: inactive

Compound: CCCCC(CC)COC(=O)/C=C/c1ccc(OC)cc1 (centres undefined)
- outcome [1]: inactive

Compound: O=c1c(O)c(-c2ccc(O)cc2O)oc2cc(O)cc(O)c12
- AC50 [1]: 144 µM (active)

Compound: CC(C)(C)NC(=O)[C@H]1CC[C@H]2[C@@H]3CC[C@H]4NC(=O)C=C[C@]4(C)[C@H]3CC[C@]12C
- outcome [2]: inactive
- outcome [3]: inactive
- AC50 [4]: 0.00734 µM (active)

Compound: CCCCCCCOC(=O)c1ccc(O)cc1
- AC50 [1]: 50.4 µM (active)

Compound: COc1ccc(-c2coc3cc(O)cc(O)c3c2=O)cc1
- outcome [2]: inactive
- outcome [3]: inactive
- AC50 [4]: 23.6 µM (active)

Compound: C[N+](C)(C)CCCNS(=O)(=O)C(F)(F)C(F)(F)C(F)(F)C(F)(F)C(F)(F)C(F)(F)C(F)(F)C(F)(F)F
- AC50 [5]: 1.04 µM (active)

Compound: O=C(O)CCC(=O)O
- outcome [2]: inactive
- outcome [3]: inactive
- outcome [4]: inactive

Compound: C=CCOC(=O)c1ccc(C(=O)OCC=C)c(C(=O)OCC=C)c1
- outcome [2]: inactive
- outcome [3]: inactive
- outcome [4]: inactive
